What was measured:
Experiment in all cases: DAPPL (digital affinity profiling via proximity ligation, sequencing); 10 mM Tris-HCl pH 7.5, 50 mM NaCl, 1 mM DTT, 4% glycerol, room temperature, 30 min; GST-TFs on glutathione beads, 16-mer random dsDNA library, 0.1% formaldehyde crosslink after washing; high values mean tight binding
Conditions in all cases: protein: recombinant; tags: N-terminal GST; dsDNA, one strand shown
[1] = molecular target: T1, ELK1 (Homo sapiens, UniProt P19419 1-428)
T1 sequence: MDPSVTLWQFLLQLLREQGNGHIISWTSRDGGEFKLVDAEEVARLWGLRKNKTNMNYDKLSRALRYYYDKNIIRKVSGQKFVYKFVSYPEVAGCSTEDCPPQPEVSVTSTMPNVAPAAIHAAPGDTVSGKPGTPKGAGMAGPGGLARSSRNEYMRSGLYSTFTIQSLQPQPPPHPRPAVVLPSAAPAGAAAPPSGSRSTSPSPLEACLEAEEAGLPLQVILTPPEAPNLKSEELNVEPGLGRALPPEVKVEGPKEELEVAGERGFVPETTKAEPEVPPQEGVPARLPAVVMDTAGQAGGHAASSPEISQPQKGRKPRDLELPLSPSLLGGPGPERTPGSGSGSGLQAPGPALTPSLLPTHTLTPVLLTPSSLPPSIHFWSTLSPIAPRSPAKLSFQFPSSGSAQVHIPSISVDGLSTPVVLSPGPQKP
Outline: (§1)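 GST fusions of human transcription factors were expressed in yeast and captured with glutathione beads. Once given DNA barcodes and pooled alongside a tag-only sample, they were incubated for 30 min at room temperature with 200 nmole of a random double-stranded 16-mer DNA library in Tris/NaCl/DTT/glycerol buffer, then washed, crosslinked (0.1% formaldehyde), proximity-ligated, PCR-amplified and sequenced on an Illumina NextSeq500. The binding signal of each hexamer is its read frequency for a factor divided by its frequency for the tag-only sample.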

[2] = molecular target: T2, GABPA (Homo sapiens, UniProt Q06546 1-454)
T2 sequence: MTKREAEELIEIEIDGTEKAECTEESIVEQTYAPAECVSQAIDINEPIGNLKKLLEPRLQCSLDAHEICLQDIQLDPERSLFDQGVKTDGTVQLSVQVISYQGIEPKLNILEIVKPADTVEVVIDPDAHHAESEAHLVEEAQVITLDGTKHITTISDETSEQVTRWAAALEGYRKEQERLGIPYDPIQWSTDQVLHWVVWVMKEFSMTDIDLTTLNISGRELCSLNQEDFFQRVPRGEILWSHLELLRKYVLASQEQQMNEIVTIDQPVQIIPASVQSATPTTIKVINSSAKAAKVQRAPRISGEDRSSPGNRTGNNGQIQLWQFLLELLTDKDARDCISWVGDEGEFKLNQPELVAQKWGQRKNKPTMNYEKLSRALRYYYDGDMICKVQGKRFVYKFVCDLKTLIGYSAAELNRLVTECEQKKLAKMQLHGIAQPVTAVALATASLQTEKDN
Outline: as §1

[3] = molecular target: T3, ERG (Homo sapiens, UniProt P11308 1-479)
T3 sequence: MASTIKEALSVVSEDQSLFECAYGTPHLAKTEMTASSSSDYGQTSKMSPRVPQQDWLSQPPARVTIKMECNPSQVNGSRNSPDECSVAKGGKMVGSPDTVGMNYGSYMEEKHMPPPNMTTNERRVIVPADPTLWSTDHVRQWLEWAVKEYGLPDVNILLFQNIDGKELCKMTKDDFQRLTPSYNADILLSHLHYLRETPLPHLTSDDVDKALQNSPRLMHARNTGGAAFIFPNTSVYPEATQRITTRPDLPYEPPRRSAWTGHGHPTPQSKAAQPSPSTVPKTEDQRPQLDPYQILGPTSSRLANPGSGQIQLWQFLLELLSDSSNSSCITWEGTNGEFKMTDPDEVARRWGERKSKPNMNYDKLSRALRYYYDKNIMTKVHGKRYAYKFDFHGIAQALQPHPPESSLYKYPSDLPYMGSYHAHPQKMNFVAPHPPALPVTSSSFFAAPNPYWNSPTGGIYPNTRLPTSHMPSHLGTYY
Outline: as §1

[4] = molecular target: ELF1 (Homo sapiens, UniProt P32519 1-619)
Sequence of ELF1 (P32519 whole entry): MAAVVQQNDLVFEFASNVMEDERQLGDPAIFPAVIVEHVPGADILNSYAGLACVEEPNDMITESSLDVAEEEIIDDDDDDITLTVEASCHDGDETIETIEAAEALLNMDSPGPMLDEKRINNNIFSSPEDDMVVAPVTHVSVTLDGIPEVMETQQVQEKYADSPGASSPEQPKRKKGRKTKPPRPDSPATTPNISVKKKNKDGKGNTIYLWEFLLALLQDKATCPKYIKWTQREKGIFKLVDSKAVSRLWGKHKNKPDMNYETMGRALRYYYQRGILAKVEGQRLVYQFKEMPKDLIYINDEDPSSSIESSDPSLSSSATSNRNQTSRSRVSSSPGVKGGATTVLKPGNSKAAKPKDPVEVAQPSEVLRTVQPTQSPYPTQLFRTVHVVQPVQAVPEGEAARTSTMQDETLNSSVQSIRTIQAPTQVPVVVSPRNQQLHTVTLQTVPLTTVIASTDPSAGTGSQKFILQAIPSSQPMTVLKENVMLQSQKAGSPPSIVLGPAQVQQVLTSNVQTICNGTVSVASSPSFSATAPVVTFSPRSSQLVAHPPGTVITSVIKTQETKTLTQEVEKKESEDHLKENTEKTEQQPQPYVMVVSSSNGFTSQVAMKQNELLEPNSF
Outline: as §1

[5] = molecular target: T4, EHF (Homo sapiens, UniProt Q9NZC4 1-300)
T4 sequence: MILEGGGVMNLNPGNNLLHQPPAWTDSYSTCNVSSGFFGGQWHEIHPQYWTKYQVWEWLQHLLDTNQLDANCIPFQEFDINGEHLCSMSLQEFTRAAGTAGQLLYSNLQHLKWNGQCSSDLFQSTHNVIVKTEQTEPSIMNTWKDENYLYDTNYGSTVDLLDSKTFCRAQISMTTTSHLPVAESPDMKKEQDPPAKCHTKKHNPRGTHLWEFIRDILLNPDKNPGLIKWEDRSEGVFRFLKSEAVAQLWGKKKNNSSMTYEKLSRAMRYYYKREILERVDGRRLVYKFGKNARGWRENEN
Outline: as §1

[6] = molecular target: SPIB (Homo sapiens, UniProt Q01892 1-262)
Sequence of SPIB (Q01892 whole entry): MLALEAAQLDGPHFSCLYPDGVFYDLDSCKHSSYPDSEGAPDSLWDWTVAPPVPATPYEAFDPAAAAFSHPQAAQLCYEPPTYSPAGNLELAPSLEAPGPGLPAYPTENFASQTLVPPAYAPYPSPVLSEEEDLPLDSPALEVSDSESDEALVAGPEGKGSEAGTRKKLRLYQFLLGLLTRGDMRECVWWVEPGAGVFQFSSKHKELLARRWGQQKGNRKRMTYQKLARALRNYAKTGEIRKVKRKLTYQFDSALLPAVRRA
Outline: as §1

[7] = molecular target: T5, ELK3 (Homo sapiens, UniProt P41970 1-407)
T5 sequence: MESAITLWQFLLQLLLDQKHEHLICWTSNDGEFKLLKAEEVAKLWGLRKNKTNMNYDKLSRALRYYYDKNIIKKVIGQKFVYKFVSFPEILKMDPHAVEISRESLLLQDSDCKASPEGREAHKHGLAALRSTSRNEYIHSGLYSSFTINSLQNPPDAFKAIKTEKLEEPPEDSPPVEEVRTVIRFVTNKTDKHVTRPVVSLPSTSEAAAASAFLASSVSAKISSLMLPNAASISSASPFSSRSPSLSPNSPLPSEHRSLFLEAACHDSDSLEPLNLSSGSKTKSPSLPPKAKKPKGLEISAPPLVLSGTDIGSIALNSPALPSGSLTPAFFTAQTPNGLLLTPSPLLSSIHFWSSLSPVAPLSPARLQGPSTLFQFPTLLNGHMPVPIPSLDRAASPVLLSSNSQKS
Outline: as §1

[8] = molecular target: T6, FEV (Homo sapiens, UniProt Q99581 1-238)
T6 sequence: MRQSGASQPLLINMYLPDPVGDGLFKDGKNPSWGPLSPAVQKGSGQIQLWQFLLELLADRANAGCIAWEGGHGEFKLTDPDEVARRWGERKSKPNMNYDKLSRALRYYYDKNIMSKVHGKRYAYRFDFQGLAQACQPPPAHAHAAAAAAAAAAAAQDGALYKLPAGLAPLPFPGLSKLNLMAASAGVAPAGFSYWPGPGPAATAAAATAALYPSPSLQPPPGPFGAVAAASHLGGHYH
Outline: as §1

[9] = molecular target: ETV5 (Homo sapiens, UniProt P41161 1-510)
Sequence of ETV5 (P41161 whole entry): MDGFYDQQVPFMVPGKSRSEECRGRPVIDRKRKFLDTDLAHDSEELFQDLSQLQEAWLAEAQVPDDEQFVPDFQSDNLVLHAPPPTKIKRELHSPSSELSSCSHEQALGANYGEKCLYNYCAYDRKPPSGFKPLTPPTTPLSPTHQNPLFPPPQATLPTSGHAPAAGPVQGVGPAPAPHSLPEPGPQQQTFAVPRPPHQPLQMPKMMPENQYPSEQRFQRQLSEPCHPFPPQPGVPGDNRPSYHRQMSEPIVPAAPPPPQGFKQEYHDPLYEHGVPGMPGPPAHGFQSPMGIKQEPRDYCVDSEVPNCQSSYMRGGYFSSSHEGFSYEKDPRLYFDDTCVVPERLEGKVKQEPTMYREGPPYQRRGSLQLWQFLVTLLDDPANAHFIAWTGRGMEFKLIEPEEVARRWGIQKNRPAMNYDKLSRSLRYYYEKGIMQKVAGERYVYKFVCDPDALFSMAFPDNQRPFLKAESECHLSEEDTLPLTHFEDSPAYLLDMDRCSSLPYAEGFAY
Outline: as §1

## AGCGAT
[1]
  binding signal: 1.11 fold enrichment (6-mer frequency, TF over GST control)
[2]
  binding signal: 1.07 fold enrichment (6-mer frequency, TF over GST control)
[3]
  binding signal: 1.06 fold enrichment (6-mer frequency, TF over GST control)
[4]
  binding signal: 1.09 fold enrichment (6-mer frequency, TF over GST control)
[5]
  binding signal: 1.07 fold enrichment (6-mer frequency, TF over GST control)
[6]
  binding signal: 1.02 fold enrichment (6-mer frequency, TF over GST control)
[7]
  binding signal: 1.23 fold enrichment (6-mer frequency, TF over GST control)
[8]
  binding signal: 1.05 fold enrichment (6-mer frequency, TF over GST control)
[9]
  binding signal: 1.14 fold enrichment (6-mer frequency, TF over GST control)
